Results on nine compounds are retold here after PubChem BioAssay (EPA / NIEHS).

Test [1] concerns the target human Opioid Receptor Mu (Opiate Mu), OPRM1 (gene 4988) (UniProt P35372). Put plainly: NVS_GPCR_hOpiate_mu: NovaScreen (NVS) G Protein-Coupled Receptor Assay for human Opioid Receptor Mu (Opiate Mu) (AID 2283290).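 Note: hits lower bound tracer signal versus DMSO meaning displacement of the ligand.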 The method, boiled down: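 Here, radioligand binding to CHO-extracted receptor was measured after 2.5 h using filter-based scintillation detection. Initial single-concentration screening used 25 uM in duplicate with plate controls; confirmed actives went to concentration-response testing.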

The target in test [2] is rat Gamma-Aminobutyric Acid Type B Receptor (GABBR), Gabbr1 (gene 81657) (UniProt Q9Z0U4). The test is described as follows: NVS_GPCR_rGABBR: NovaScreen (NVS) G Protein-Coupled Receptor Assay for rat Gamma-Aminobutyric Acid Type B Receptor (GABBR) (AID 2283301). The method, boiled down: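 Rat cortical membrane preparation, competitive radioligand binding for 1 h with filtration and scintillation readout. Actives from duplicate single-point 25 uM screening proceeded to concentration series with 50 uM top concentration.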

For test [3], the target named is human Opioid Receptor Delta 1 (Opiate D1), OPRD1 (gene 4985) (UniProt P41143). Put plainly: NVS_GPCR_hOpiate_D1: NovaScreen (NVS) G Protein-Coupled Receptor Assay for human Opioid Receptor Delta 1 (Opiate D1) (AID 2283280). The method, boiled down: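 Membrane preparations from CHO cells bearing the human receptor were incubated 1 h with test chemical, and bound radioligand was counted after filtration. Actives from 25 uM duplicate screening were retested in concentration-response.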

Test [4] concerns the target Voltage-dependent N-type calcium channel subunit alpha-1B (Rattus norvegicus) (UniProt Q02294). The test is described as follows: NVS_IC_rCaChN: NovaScreen (NVS) Ion Channel Assay for rat Calcium Channel, Type N (CaChN) (AID 2283317).
Test [5] addresses human Thromboxane A2 Receptor (TXA2), TBXA2R (gene 6915) (UniProt P21731). The test is described as follows: NVS_GPCR_hTXA2: NovaScreen (NVS) G Protein-Coupled Receptor Assay for human Thromboxane A2 Receptor (TXA2) (AID 2283282).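 Note: actives reduce bound radioligand signal relative to DMSO baseline.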 The method, boiled down:
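Cell-free radioligand binding on membrane protein from human platelets; radioligand displacement read by filter-based scintillation counting after 1 h. Primary screen in duplicate at 25 uM, actives then run in concentration series; loss of signal versus DMSO.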

In test [6] the target is rat Neonicotinoid receptor (NNR), Chrna7 (gene 25302) (UniProt Q05941). The test is described as follows: NVS_LGIC_rNNR_BungSens: NovaScreen (NVS) Ligand-Gated Ion Channel Assay for rat Neonicotinoid receptor (NNR) (AID 2283315). The method, boiled down: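 Rat cortical membrane preparation incubated 2.5 h with tritiated or iodinated radioligand and test chemical. Bound radioactivity was filtered and counted by scintillation, and displacement was analysed against DMSO.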

Test [7] relates to 5-hydroxytryptamine receptor 2C (pig). Put plainly: NVS_GPCR_p5HT2C: NovaScreen (NVS) G Protein-Coupled Receptor Assay for pig Serotonin, 5-Hydroxytryptamine Receptor 2C (5HT2C) (AID 2283288). The method, boiled down:
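Radioligand displacement on membranes from pig choroid plexus, detected by filter scintillation counting after 1 h. Tested first at a single 25 uM in duplicate, then in concentration-response for actives; DMSO served as baseline.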

Records with an inconclusive call do not appear. Activity calls are given as the source filed them. Rule for the calls: active = hit-call score of the fitted dose curve at least 0.9, where 1 is the maximum; inconclusive = response in the unintended direction; inactive = score below 0.9.

Sequence of human Opioid Receptor Delta 1 (Opiate D1), OPRD1 (gene 4985) (P41143 whole entry, looked up): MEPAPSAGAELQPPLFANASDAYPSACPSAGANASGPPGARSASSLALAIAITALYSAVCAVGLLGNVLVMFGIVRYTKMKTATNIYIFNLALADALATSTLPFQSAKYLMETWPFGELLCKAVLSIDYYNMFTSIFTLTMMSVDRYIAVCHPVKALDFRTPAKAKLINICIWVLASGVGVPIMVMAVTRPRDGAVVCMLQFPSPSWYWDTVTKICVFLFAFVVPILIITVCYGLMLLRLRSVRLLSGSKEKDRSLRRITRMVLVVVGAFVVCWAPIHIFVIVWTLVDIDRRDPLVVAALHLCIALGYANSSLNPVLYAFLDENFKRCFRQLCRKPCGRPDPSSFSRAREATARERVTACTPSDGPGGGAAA
Sequence of human Opioid Receptor Mu (Opiate Mu), OPRM1 (gene 4988) (P35372 whole entry, looked up): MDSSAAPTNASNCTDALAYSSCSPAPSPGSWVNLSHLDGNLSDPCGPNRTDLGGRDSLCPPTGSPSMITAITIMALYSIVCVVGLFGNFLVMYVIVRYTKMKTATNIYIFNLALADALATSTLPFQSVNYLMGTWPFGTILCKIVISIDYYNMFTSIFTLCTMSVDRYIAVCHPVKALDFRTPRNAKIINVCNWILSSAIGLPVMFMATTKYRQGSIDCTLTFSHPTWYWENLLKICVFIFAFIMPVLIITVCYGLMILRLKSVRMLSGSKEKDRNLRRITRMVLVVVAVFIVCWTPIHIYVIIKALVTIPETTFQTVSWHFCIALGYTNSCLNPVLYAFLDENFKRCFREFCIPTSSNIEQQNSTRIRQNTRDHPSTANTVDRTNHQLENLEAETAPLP
Sequence of human Thromboxane A2 Receptor (TXA2), TBXA2R (gene 6915) (P21731 whole entry, looked up): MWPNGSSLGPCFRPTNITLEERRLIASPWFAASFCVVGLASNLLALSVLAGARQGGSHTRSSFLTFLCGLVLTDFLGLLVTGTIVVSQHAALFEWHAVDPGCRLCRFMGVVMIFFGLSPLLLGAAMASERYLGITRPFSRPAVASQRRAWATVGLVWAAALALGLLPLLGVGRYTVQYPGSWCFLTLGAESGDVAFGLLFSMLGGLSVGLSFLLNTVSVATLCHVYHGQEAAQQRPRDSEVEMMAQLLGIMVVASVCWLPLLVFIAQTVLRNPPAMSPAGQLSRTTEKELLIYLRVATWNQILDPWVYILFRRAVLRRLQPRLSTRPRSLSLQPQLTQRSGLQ
Sequence of rat Gamma-Aminobutyric Acid Type B Receptor (GABBR), Gabbr1 (gene 81657) (Q9Z0U4 whole entry, looked up): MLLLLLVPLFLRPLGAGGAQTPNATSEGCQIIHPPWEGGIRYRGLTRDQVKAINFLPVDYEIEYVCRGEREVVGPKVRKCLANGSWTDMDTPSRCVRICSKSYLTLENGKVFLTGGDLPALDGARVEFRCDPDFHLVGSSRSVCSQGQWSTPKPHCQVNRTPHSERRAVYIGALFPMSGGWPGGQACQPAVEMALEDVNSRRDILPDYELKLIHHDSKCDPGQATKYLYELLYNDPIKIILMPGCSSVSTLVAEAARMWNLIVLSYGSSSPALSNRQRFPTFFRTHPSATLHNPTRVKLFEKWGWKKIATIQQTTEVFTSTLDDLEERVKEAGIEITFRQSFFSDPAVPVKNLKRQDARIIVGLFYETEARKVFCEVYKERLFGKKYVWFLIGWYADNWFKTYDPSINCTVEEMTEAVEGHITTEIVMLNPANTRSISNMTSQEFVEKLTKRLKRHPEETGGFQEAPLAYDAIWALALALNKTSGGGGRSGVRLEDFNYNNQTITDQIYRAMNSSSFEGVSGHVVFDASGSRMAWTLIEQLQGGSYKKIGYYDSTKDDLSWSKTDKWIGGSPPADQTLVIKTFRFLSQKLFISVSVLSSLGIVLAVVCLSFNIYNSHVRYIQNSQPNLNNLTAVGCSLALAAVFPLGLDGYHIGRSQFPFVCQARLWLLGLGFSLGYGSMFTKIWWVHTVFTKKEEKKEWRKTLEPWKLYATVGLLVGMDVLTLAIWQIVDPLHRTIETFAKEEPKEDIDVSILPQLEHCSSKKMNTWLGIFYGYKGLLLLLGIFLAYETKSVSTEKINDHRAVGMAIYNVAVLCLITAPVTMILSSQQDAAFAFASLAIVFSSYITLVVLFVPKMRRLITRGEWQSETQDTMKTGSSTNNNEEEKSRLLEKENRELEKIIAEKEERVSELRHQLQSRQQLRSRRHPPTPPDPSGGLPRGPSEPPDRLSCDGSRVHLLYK
Sequence of rat Neonicotinoid receptor (NNR), Chrna7 (gene 25302) (Q05941 whole entry, looked up): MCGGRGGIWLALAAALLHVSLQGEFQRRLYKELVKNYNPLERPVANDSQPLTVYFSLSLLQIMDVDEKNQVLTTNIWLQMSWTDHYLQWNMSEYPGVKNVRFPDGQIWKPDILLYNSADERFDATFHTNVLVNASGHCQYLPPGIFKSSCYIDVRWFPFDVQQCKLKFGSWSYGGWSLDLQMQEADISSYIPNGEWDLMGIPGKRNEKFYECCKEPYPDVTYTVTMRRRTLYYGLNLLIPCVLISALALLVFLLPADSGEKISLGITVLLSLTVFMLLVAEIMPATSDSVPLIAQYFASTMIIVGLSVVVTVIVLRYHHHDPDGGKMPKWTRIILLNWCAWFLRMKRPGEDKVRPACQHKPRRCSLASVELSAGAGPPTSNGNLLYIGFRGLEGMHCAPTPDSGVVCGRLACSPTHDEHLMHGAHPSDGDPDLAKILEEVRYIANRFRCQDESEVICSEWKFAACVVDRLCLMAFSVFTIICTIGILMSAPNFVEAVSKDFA

Take `c1cc2c3c(cccc3c1)CC2`: in test [1], the compound was called inactive.

As for `CCC1(c2ccccc2)C(=O)N=C(O)NC1=O` (stereo not given), the call in test [2] was inactive.

With `Nc1ccc2ccccc2c1`, in test [1], the result was inactive.

With `CC(C)(C)OOC(C)(C)C`, the compound was called inactive in test [3].

On to `ClC1=C(Cl)C2(Cl)C3C(Cl)C(Cl)CC3C1(Cl)C2(Cl)Cl` (stereo not given), for which the call in test [3] and in test [4] was inactive.

Take `CCCN(CCC)c1c([N+](=O)[O-])cc(C(C)C)cc1[N+](=O)[O-]`: the result in test [1] was inactive.

As to `CSC(C)(C)C=NO`, the outcome in test [3], in test [5], in test [1] and in test [6] was inactive.

Usually AC50 stands for the midpoint of the concentration-response curve, whichever way the signal moves. `Cc1ccc(O)cc1C`: the AC50 in test [7] was 21.1 µM (active). Moreover, the call in test [1] was inactive.

For the compound `N#Cc1c(-c2ccc(Cl)cc2)[nH]c(C(F)(F)F)c1Br`, the AC50 in test [5] is 4.66 µM (active). In addition, the call in test [1] was inactive.
